# Reference: PubChem BioAssay (Tox21)
# “And” between values parts separate entries of the source, which are not always exact repeats. Equal entries are not always repeated. Records with an inconclusive call do not appear. Entries that show only a call come without a potency. Some structures have more than one record in an assay (separate samples or runs), and their calls can disagree. The source made the active and inactive calls. Unless noted, calls come from the whole dose curve; as a rule, active = well fitted curve in the direction sought with a large enough effect in the repeat runs; inconclusive = weak or mixed curves; inactive = no such curve, though single readings can be large; an effect the other way counts as inactive or inconclusive.
# Columns and labels:
# [1] = qHTS assay for small molecule agonists of the p53 signaling pathway (AID 651631; calls by dose curve; note: nearly all actives have a fitted effect of over 15% in size; note: potency is the fitted concentration of half-maximal effect)
# Procedure, shortened: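 HCT-116 cells carrying a beta-lactamase reporter under p53 response elements were dosed with compound for 16 h at 37 °C. LiveBLAzer B/G FRET substrate was then added for 2 h at room temperature, and fluorescence intensity was read to detect pathway agonism.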
# [2] = qHTS assay for small molecules that induce genotoxicity in human embryonic kidney cells expressing luciferase-tagged ATAD5 (AID 651632); note: nearly all actives have a fitted effect of over 15% in size
# Procedure, shortened: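 Reporter cells (HEK293T) express luciferase-tagged ATAD5, a protein that accumulates after DNA damage. Treat 16 hr at 37C/5% CO2, add Amplite, wait 30 min at RT, and read luminescence.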
# [3] = qHTS assay for small molecule agonists of the p53 signaling pathway - cell viability (AID 651633; calls by dose curve; note: nearly all actives have a fitted effect of over 30% in size; note: potency is the fitted concentration of half-maximal effect)
# Procedure, shortened: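 p53RE-bla cells, seeded at 4,000 per well and rested 5 h at 37 C/5% CO2, received compounds in DMSO for 16 h at 37 C. CellTiter-Glo was then added, and luminescence was read after 30 min at room temperature to gauge cytotoxicity.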
# [4] = qHTS assay for small molecules that induce genotoxicity in human embryonic kidney cells expressing luciferase-tagged ATAD5 - cell viability (AID 651634; calls by dose curve; note: nearly all actives have a fitted effect of over 25% in size)
# Procedure, shortened: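 Seeding of 2,000 HEK293T ATAD5-luciferase cells per well preceded pin-tool compound transfer. Plates sat 15.5 hr at 37C under 5% CO2, then fluorescence was read after 30 min with CellTiter-Fluor.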
# [5] = qHTS assay for small molecule disruptors of the mitochondrial membrane potential - cell viability (AID 720634; calls by dose curve; note: nearly all actives have a fitted effect of over 20% in size; note: potency is the fitted concentration of half-maximal effect)
# Procedure, shortened: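 Measuring cytotoxicity alongside mitochondrial potential, the screen quantified ATP by luminescence in HepG2 cells after 1 hr compound incubation and a 30 min room-temperature CellTiter-Glo step.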
# [6] = qHTS assay for small molecule disruptors of the mitochondrial membrane potential (AID 720635); note: potency is the fitted concentration of half-maximal effect
# Procedure, shortened: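 HepG2 cells (2,000/well) attached overnight at 37C, then took compound for 1 hr at 37C, 5% CO2. Mito-MPS dye was added for 30 min; fluorescence was read at 490/535 nm (monomers) and 540/590 nm (aggregates).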
# [7] = qHTS assay to test for compound auto fluorescence at 590 nm (red) in HepG2 cells (AID 720674)
# Procedure, shortened: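 Rose Bengal sodium served as the red fluorophore standard. HepG2 monolayers (overnight attachment, MEM with 10% FBS) were exposed to test compounds for 1 hr at 37 C and read at Ex 540/Em 590 nm.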
# [8] = qHTS assay to test for compound auto fluorescence at 535 nm (green) in HepG2 cells (AID 720675)
# [9] = qHTS assay to test for compound auto fluorescence at 460 nm (blue) in HEK293 cells (AID 720678)
# Procedure, shortened: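 Intrinsic compound fluorescence is recorded in live HEK293 cultures after overnight incubation at 37C, 5% CO2, using excitation 405 nm and emission 460 nm. Values are referenced to triamterene.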
# [10] = qHTS assay to test for compound auto fluorescence at 590 nm (red) in HEK293 cells (AID 720679)
# Procedure, shortened: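 Red autofluorescence, HEK293 cells: 2,000 cells/well; attach 4-5 hr 37C; add 23 nL cpd or DMSO; incubate o/n 37C 5% CO2; read Ex540/Em590; Rose Bengal sodium reference.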
# [11] = qHTS assay to test for compound auto fluorescence at 535 nm (green) in HEK293 cells (AID 720680)
# [12] = qHTS assay to test for compound auto fluorescence at 460 nm (blue) in HEK293 cell free culture (AID 720681)
# Procedure, shortened: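 Test compounds were pinned into cell-free culture medium (DMEM with 10% FBS) and fluorescence was read directly at Ex/Em 405/460 nm. Signals were expressed as fluorescence equivalents of triamterene, with DMSO vehicle as control.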
# [13] = qHTS assay to test for compound auto fluorescence at 535 nm (green) in HEK293 cell free culture (AID 720682)
# Procedure, shortened: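 Green-label autofluorescence (485 nm excitation, 535 nm emission) measured on compound added to cell-free culture medium (DMEM, 10% FBS). Output is expressed relative to fluorescein.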
# [14] = qHTS assay to test for compound auto fluorescence at 590 nm (red) in HEK293 cell free culture (AID 720683)
# Procedure, shortened: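 Tox21 10K library compounds were pinned into cell-free DMEM with 10% FBS and fluorescence was read at excitation 540 nm. Activity is expressed as Rose Bengal sodium equivalency.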
# [15] = qHTS assay to test for compound auto fluorescence at 590 nm (red) in HepG2 cell free culture (AID 720684)
# Procedure, shortened: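 Red fluorescence (540 nm excitation, 590 nm emission) was measured after compound transfer into cell-free MEM supplemented with 10% FBS. Values are equivalencies against Rose Bengal sodium.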
# [16] = qHTS assay to test for compound auto fluorescence at 460 nm (blue) in HepG2 cell free culture (AID 720685)
# Procedure, shortened: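 Compound (23 nL) or DMSO pinned into cell-free MEM with 10% FBS; blue fluorescence read at 405/460 nm excitation/emission, expressed as auto-fluorescence equivalency to triamterene.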
# [17] = qHTS assay to test for compound auto fluorescence at 535 nm (green) in HepG2 cell free culture (AID 720686)
# [18] = qHTS assay to test for compound auto fluorescence at 460 nm (blue) in HepG2 cells (AID 720687)
# Procedure, shortened: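 Cells (2,000/well in MEM with 10% FBS) attached overnight at 37 C, then were exposed to compound or DMSO for 1 hr at 37 C, 5% CO2. Fluorescence read at Ex/Em 405/460 nm, expressed as triamterene-equivalent signal.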
# [19] = target: Glucocorticoid receptor (Homo sapiens) (UniProt P04150); assay: qHTS assay to identify small molecule agonists of the glucocorticoid receptor (GR) signaling pathway (AID 720691; active = well fitted activation curve with a large enough effect in the signal ratio in the repeat runs, not every such curve was filed as active; the % refers to the signal ratio)
# Sequence of Glucocorticoid receptor (Homo sapiens) (P04150 whole entry, looked up): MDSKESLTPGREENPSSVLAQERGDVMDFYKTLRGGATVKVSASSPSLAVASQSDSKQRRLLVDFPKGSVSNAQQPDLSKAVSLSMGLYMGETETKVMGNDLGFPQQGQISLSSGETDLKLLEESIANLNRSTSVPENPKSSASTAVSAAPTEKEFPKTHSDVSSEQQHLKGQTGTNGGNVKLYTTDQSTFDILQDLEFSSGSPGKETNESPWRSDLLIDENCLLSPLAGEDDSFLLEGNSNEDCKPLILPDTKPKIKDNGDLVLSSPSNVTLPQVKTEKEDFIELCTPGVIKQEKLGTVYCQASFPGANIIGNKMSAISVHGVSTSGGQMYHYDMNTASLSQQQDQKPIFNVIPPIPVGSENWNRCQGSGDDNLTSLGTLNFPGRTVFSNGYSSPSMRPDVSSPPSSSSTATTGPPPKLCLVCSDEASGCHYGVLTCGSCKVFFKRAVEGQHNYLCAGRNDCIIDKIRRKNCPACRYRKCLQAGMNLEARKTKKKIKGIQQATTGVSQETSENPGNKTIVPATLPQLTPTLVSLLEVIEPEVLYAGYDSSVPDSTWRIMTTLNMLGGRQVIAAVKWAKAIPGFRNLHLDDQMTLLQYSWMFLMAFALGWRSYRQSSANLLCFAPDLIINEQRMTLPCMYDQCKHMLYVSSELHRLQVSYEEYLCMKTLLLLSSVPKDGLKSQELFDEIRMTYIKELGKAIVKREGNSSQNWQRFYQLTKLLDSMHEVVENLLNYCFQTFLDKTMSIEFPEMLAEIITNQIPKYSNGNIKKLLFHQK
# Procedure, shortened: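 Reporter read-out: fluorescence intensity following 2 h room-temperature LiveBLAzer B/G FRET substrate loading. Prior step: GR-bla HeLa cells held 4 h, then treated 18 h at 37 C.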
# [20] = target: Glucocorticoid receptor (Homo sapiens) (UniProt P04150); assay: qHTS assay to identify small molecule antagonists of the glucocorticoid receptor (GR) signaling pathway (AID 720692; active = well fitted inhibition curve with a large enough effect in the signal ratio in the repeat runs, not every such curve was filed as active; the % refers to the signal ratio)
# Procedure, shortened: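 Dexamethasone (5 nM final) stimulated a stably integrated GRE-beta-lactamase reporter in HeLa cells during 18 h co-incubation with compounds; signal was quantified as fluorescence intensity of B/G FRET substrate after 2 h.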
Compound,Potency [1],Potency [2],Potency [3],Potency [4],Potency [5],Potency [6],outcome [7],outcome [8],outcome [9],outcome [10],outcome [11],outcome [12],outcome [13],outcome [14],outcome [15],outcome [16],outcome [17],outcome [18],Potency [19],Potency [20]
Nc1ccncc1,inactive,inactive,inactive,inactive,inactive,inactive,inactive,inactive,inactive,inactive,inactive,inactive,inactive,inactive,inactive,inactive,inactive,,,
O=P(Oc1ccccc1)(Oc1ccccc1)Oc1ccccc1,inactive,inactive,inactive,inactive,13.6 µM (active),242 nM (active) and 1.22 µM (active),inactive,inactive,inactive,inactive,inactive,inactive,inactive,inactive,inactive,inactive,inactive,inactive,inactive,inactive
NCc1cccnc1,inactive,inactive,inactive,inactive,inactive,inactive,inactive,inactive,inactive,inactive,inactive,inactive,inactive,inactive,inactive,inactive,inactive,inactive,,
Nn1cnnc1,inactive,inactive,inactive,inactive,inactive,inactive,inactive,inactive,inactive,inactive,inactive,inactive,inactive,inactive,inactive,inactive,inactive,inactive,inactive,inactive
Clc1nc(Cl)nc(Cl)n1,inactive,inactive,inactive,inactive,inactive,inactive,,inactive,inactive,inactive,inactive,inactive,inactive,inactive,inactive,inactive,inactive,inactive,inactive,inactive
N#CCCCl,inactive,inactive,inactive,inactive,inactive,inactive,inactive,,inactive,inactive,inactive,inactive,inactive,inactive,inactive,inactive,inactive,inactive,inactive,inactive
C=CC(=O)OCCO,inactive,inactive,inactive,inactive,inactive,inactive,inactive,inactive,inactive,inactive,inactive,inactive,inactive,inactive,inactive,inactive,inactive,inactive,inactive,
CCOc1cc(C=O)ccc1O,inactive,inactive,inactive,inactive,inactive,inactive,inactive,inactive,inactive,inactive,inactive,inactive,inactive,inactive,inactive,inactive,inactive,inactive,inactive,inactive
CCCCCCCCCCCOC(=O)c1ccccc1C(=O)OCCCCCCCCCCC,inactive,inactive,inactive,inactive,inactive,inactive,inactive,,inactive,inactive,inactive,inactive,inactive,inactive,inactive,inactive,inactive,inactive,inactive,inactive
Oc1cc(Cl)ccc1Oc1ccc(Cl)cc1Cl,inactive,inactive,3.95 µM (active),,11.1 µM (active),4.22 µM (active) and 352 nM (active),,inactive,inactive,inactive,inactive,inactive,inactive,inactive,inactive,inactive,inactive,inactive,inactive,
Oc1c(Cl)c(Cl)c(Cl)c(Cl)c1Cl,3.37 µM (active) and 3.43 µM (active),inactive,inactive,,inactive,3.78 µM (active) and 1.53 µM (active),inactive,,inactive,inactive,inactive,inactive,inactive,inactive,inactive,inactive,inactive,inactive,inactive,
CCCCC(CC)COC(=O)c1ccc(C(=O)OCC(CC)CCCC)c(C(=O)OCC(CC)CCCC)c1 (stereo not given),inactive,inactive,inactive,inactive,,,inactive,inactive,inactive,inactive,inactive,inactive,inactive,inactive,inactive,inactive,inactive,,inactive,inactive
O=C(O)CC[N+](=O)[O-],inactive,,inactive,inactive,inactive,inactive,inactive,inactive,inactive,inactive,inactive,inactive,inactive,inactive,inactive,inactive,inactive,,inactive,inactive
COc1ccc(C=O)cc1,inactive,inactive,inactive,inactive,inactive,,,,inactive,inactive,inactive,inactive,inactive,inactive,inactive,inactive,inactive,,inactive,inactive
CC(C)C(=O)OCC(C)(C)C(OC(=O)C(C)C)C(C)C (stereo not given),inactive,inactive,30.9 µM (active) and inactive,inactive,inactive,,inactive,inactive,inactive,inactive,inactive,inactive,inactive,inactive,inactive,inactive,inactive,inactive,inactive,inactive
